# Screens as filed in PubChem BioAssay.
# Shown are actives, neighbours in structure and some others; about 4.8% of the full set was active somewhere.
# ssDAF12 agonist = activators of S. stercoralis DAF-12 nuclear receptor | HEK293 ssDAF-12/GRIP1 lit1-tk-luc reporter, luminescence; % of 3 µM dafachronic acid response | activation, % at 6.8 µM | 1% of 370,000 active;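 active = activation above the mean over all tested compounds plus 3 SD, cut at about 0.9% in these data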;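 note: 0% = DMSO-only wells and 100% = 3 µM delta7-dafachronic acid wells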
# DAX1 inh-1 = inhibits human nuclear receptor DAX1. HEK293 Gal4-DAX1 luciferase reporter, luminescence. inhibition, % at 6.75 µM. 0.99% of 340,000 active. AID 504766;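 active = inhibition above the mean over all tested compounds plus 3 SD, cut at about 4.2% in these data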;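 note: 0% = DAX1-transfected cells with DMSO and 100% = empty-vector control cells with DMSO; inhibition shows as a rise in luminescence from relieved DAX1 repression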
# Target sequence (P51843 207-470 limits assumed): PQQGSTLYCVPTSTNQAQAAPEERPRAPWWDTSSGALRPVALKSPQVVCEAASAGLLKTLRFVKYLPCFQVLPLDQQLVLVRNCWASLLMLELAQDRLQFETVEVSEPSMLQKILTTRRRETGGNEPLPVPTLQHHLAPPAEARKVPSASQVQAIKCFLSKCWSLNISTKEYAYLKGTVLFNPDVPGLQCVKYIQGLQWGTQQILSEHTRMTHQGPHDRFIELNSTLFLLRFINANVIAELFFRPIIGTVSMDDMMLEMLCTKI
# SMARCA2 act = activators of SMARCA2 function; MG213 cells, MMTV-luciferase reporter, dexamethasone, overnight; activation, % at 9.1 µM; 1% of 370,000 active; AID 652017; in the data active = activation above about 7.8%;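 note: 0% = vehicle wells and 100% = reference activator wells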
# DAX1 inh-2 = inhibitors of DAX1 repression of SF-1 activated StAR promoter. HEK293T StAR-luciferase reporter, SF-1/DAX-1 repression relief. 1.1% of 370,000 active. inhibition, % at 6.8 µM;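 active = inhibition above the mean over all tested compounds plus 3 SD, cut at about 3.6% in these data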;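 note: 0% = DAX-1 cells with DMSO and 100% = cells lacking DAX-1 with DMSO; higher inhibition means more luminescence from relief of DAX-1 repression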
# hgDAF12 agonist = agonists of H. glycines DAF-12 nuclear receptor | activation, % at 6.8 µM | HEK293 GAL4-hgDAF12 UAS-luciferase reporter, agonist luminescence; normalized to butyrate control | AID 687014 | 1.8% of 370,000 active;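 active = activation above a cutoff set at the mean of all screened compounds plus 3 SD, cut at about 10% in these data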;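 note: 0% = DMSO wells and 100% = sodium butyrate wells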
# hcDAF-12 act = activators of H. contortus DAF-12 nuclear receptor; 1.4% of 370,000 active; HEK293 hcDAF-12 lit1-tk-luc reporter, luminescence; 0% DMSO, 100% Δ7-dafachronic acid; activation, % at 6.8 µM;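 active = activation above the mean of all tested compounds plus 3 SD, cut at about 5.5% in these data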;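 note: 100% = response to 3 µM Δ7-dafachronic acid high control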
# Starred values were filed as active, the others as inactive; x = no result shown.
SMILES,ssDAF12 agonist,DAX1 inh-1,SMARCA2 act,DAX1 inh-2,hgDAF12 agonist,hcDAF-12 act
COc1ccc(O)c(C(=O)c2cnn(-c3ccccc3)c2)c1,0,0,2,1,5,4
CCC[C@H]1[C@@H](NS(=O)(=O)c2ccccc2[N+](=O)[O-])CC[C@@]23CCCN2C(=O)CCC[C@@H]13,-2,x,x,x,1,0
COc1ccc(Cn2c(C3CC3)nc3ccc(NC(=O)C4CC4)cc3c2=O)cc1,1,3,5,2,11*,3
Cc1nc2ncnn2c(C)c1CCC(=O)N1CCc2ccccc2C1,-2,0,7.9*,0,2,0
COc1ccc2c(c1)CC(C)C/C2=N\NC(=O)c1ccco1 (stereo unspecified),0,2,3,3,10,3
C=CCc1ccccc1OCCSc1nc2ccc([N+](=O)[O-])cc2s1,2.0*,0,-5,1,0,2
CCN(CC)CCn1c(NC(=O)c2ccc(C(F)(F)F)cc2)nc2ccccc21,-1,1,2,0,0,0
O=C(CCc1ccccc1)N[C@H]1[C@H](OC(=O)c2cnccn2)CCC[C@@]12C(=O)N(Cc1ccccc1)c1ccccc12,-1,x,-4,0,0,-3
Cc1ccc(C(=O)O)cc1NC(=O)C1CCCN1S(=O)(=O)c1cccc2nsnc12 (stereo unspecified),1.6*,0,-1,0,0,0
COc1ccc(C[N+]2=C(N)NC3=C(C)Cn4c(=O)n(-c5ccccc5)c(=O)n4C3C2)c(OC)c1 (stereo unspecified),-1,x,-2,-2,1,-1
CC1CC1C(=O)Nc1nc(-c2cccs2)c(-c2cccs2)s1 (stereo unspecified),2.0*,1,0,0,2,5
CCCC(=O)NC(=S)Nc1nc(-c2ccc(OC)cc2)cs1,0,4.7*,0,1,8,3
COc1ccc(Cn2c(=N)c(C(=O)NCC3CCCO3)cc3c(=O)n4ccccc4nc32)cc1 (stereo unspecified),-1,1,0,-1,7,5.7*
Cn1c(C(=O)c2ccccc2[N+](=O)[O-])nc2ccccc21,0,1,-1,-1,4,5.8*
O=S(=O)(CC1NCc2ccccc21)NC1CCCC1 (stereo unspecified),0,x,-6,0,3,2
Cc1ccc2c(nc3s/c(=C/c4cccs4)c(=O)n32)c1C,0,2,5,0,4,6.2*
Cc1ccc(/C=C/C(=O)NC2=NCCS2)cc1,1.4*,-2,4,6.4*,17*,8.0*
Cc1cccc(NC(=O)C2CCCN2C(=O)OCc2ccccc2)c1 (stereo unspecified),-1,0,0,-1,4,-1
CSc1nnc(-c2ccccc2Cl)o1,-1,4,5,0,1,-1
CC1CCN(c2ccc(C(=O)O)cc2NS(=O)(=O)c2ccc(C(C)(C)C)cc2)CC1,0,x,-1,-1,-4,-2
O=[N+]([O-])c1ccc(N=NN(CCO)CCO)cc1,-1,1,-3,0,-1,-2
Cn1ccc(NC(=O)c2ccc([N+](=O)[O-])cc2)n1,0,7.0*,0,1,1,-2
O=C(CCCN1C(=O)/C(=C/c2ccccc2)SC1=S)NCCCn1ccnc1,-2,0,-6,0,-5,-5
Cc1ccc(N2C(=O)c3ccccc3NC2c2ccccc2O)cc1 (stereo unspecified),0,0,2,0,11*,3
COC1CCN(C(=O)c2cc(COc3ccc(-n4cncn4)cc3)on2)CC1,-1,0,-1,0,0,-1
SMILES,ssDAF12 agonist,DAX1 inh-1,SMARCA2 act,DAX1 inh-2,hgDAF12 agonist,hcDAF-12 act
CCC1CCCCN1CCCNC(=O)c1ccc2nc(N3CCCCC3)sc2c1 (stereo unspecified),1,1,3,2,11*,5.6*
C=C(C)CNC(=O)c1ccc2nc(Cc3ccc(OC)cc3)oc2c1,-1,6.3*,4,1,13*,3
Cc1nc2ccc(C(=O)N3CCN(C(=O)OCc4ccccc4)CC3)cc2n1C1CCCC1,-1,x,-6,-1,-2,-4
O=C(OC12CCCN(C1)/C(=C/c1ccncc1)C2)c1cccc(F)c1 (stereo unspecified),-1,x,-2,-3,-5,-4
CCCCNC(=O)N1CCCC1C(=O)Nc1cccc(OC)c1 (stereo unspecified),-2,x,0,0,-2,-2
Cc1occc1C(=O)Nc1cc(C(F)(F)F)ccc1Cl,-2,4.6*,-2,1,2,1
CCc1ccccc1NC(=O)C1CCN(C(=O)c2cccs2)CC1,-2,4.4*,-3,0,1,3
COc1cc(Cl)ccc1OCc1cc(C(=O)N2CCCCCCC2)no1,0,0,-2,1,3,1
CNc1cncc(-c2cccc(OC)c2F)n1,1,x,2,4.2*,9,3
COc1ccc(C=O)cc1COc1ccc(F)cc1F,-1,1,0,0,0,-2
Cn1c(=O)c2c(-c3ccccc3)n(-c3ccccc3N)cc2n(C)c1=O,0,2,0,2,12*,3
O=C(NC1CCCC1)[C@@H]1CCCN1C(=O)[C@@H](NC(=O)N1CCOCC1)c1ccccc1,-1,x,0,0,-1,0
COc1ccccc1NC(C)=O,-2,0,3,-1,0,0
O=C(CC1CC2CCC1C2)Nc1nc(-c2ccccn2)cs1 (stereo unspecified),-1,0,-1,0,8,6.3*
O=C(NCCN1C(=O)C2C3C=CC(C3)C2C1=O)c1cc(F)cc(F)c1 (stereo unspecified),-1,x,-4,-1,7,-1
O=C(Nc1nc2cc3c(cc2s1)OCO3)c1ccc(N2C(=O)CCC2=O)cc1,1.4*,1,-1,0,1,0
COc1ccc(C(CNC(=O)c2cccc(S(=O)(=O)Nc3ccc(F)cc3)c2)N2CCCC2)cc1 (stereo unspecified),0,-1,-2,3.6*,-2,-2
O=C1N2Cc3ccccc3C2CS(=O)(=O)N1Cc1ccccc1 (stereo unspecified),0,x,-2,0,1,-1
Cc1ccc(O)c(N=Cc2cccs2)c1,0,-1,4,1,9,5.8*
CC1CCC2(CCC(=O)N2CCCO)CC1 (stereo unspecified),-1,x,-2,-1,-2,-2
O=C1c2ccccc2NC(c2ccc3c(c2)OCCO3)N1c1ccc2c(c1)OCCO2 (stereo unspecified),0,-2,3,2,12*,4
NS(=O)(=O)c1ccc(NC(=S)NC(=O)C2CCCC2)cc1,-1,1,-2,0,-2,5.8*
